Source: the supplement of paper PMC4466140

B1: unnamed (peptide)
chain: DTIDNVKSKIQDKEG

These binders were tested against ScBbc1 (assay: SPOT peptide array binding signal intensity (averaged, normalized) (arbitrary units (background-subtracted, floor 0; scale differs between SH3 domains)); higher = stronger binding of the SH3 domain to the peptide).
How it was run: (§1)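 SH3 domains from four yeast species were expressed as GST fusions in E. coli BL21(DE3) and purified on glutathione Sepharose. Each was incubated at 10 μg/ml overnight at 4°C in TBS-based blocking buffer on cellulose membranes bearing synthetic 15-mer peptides, in which serines replaced cysteines. Bound protein was detected with anti-GST antibody, an HRP anti-mouse secondary and luminol, then imaged and quantified with Genespotter. The binding signal is the normalized, background-subtracted spot intensity averaged over replicates, in arbitrary units that are not the same from one domain to another.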

Binder	SPOT peptide array binding signal intensity
B1	≤ 0

What follows are binders tested against ScBem1-D1 in the same assay as above.
How it was run: as §1

Binder	SPOT peptide array binding signal intensity
B1	≤ 0

These binders were tested against ScBzz1-D1 in the same assay as above.
How it was run: as §1

Binder	SPOT peptide array binding signal intensity
B1	12

What follows are binders tested against ScBzz1-D2 in the same assay as above.
How it was run: as §1

Binder	SPOT peptide array binding signal intensity
B1	≤ 0

What follows are binders tested against ScCyk3 in the same assay as above.
How it was run: as §1

Binder	SPOT peptide array binding signal intensity
B1	≤ 0

Each binder was assayed against ScFus1 in the same assay as above.
How it was run: as §1

Binder	SPOT peptide array binding signal intensity
B1	≤ 0

Each binder was assayed against ScHof1 in the same assay as above.
How it was run: as §1

Binder	SPOT peptide array binding signal intensity
B1	≤ 0

These binders were tested against ScHse1 in the same assay as above.
How it was run: as §1

Binder	SPOT peptide array binding signal intensity
B1	≤ 0

What follows are binders tested against ScLsb1 in the same assay as above.
How it was run: as §1

Binder	SPOT peptide array binding signal intensity
B1	≤ 0

The binders below were run against ScLsb2 in the same assay as above.
How it was run: as §1

Binder	SPOT peptide array binding signal intensity
B1	≤ 0

The binders below were run against ScLsb3 in the same assay as above.
How it was run: as §1

Binder	SPOT peptide array binding signal intensity
B1	≤ 0

These binders were tested against ScLsb4 in the same assay as above.
How it was run: as §1

Binder	SPOT peptide array binding signal intensity
B1	≤ 0

What follows are binders tested against ScMyo3 in the same assay as above.
How it was run: as §1

Binder	SPOT peptide array binding signal intensity
B1	≤ 0

These binders were tested against ScMyo5 in the same assay as above.
How it was run: as §1

Binder	SPOT peptide array binding signal intensity
B1	1

These binders were tested against ScNbp2 in the same assay as above.
How it was run: as §1

Binder	SPOT peptide array binding signal intensity
B1	≤ 0

These binders were tested against ScPex13 in the same assay as above.
How it was run: as §1

Binder	SPOT peptide array binding signal intensity
B1	≤ 0

Each binder was assayed against ScRvs167 in the same assay as above.
How it was run: as §1

Binder	SPOT peptide array binding signal intensity
B1	≤ 0

The binders below were run against ScSho1 in the same assay as above.
How it was run: as §1

Binder	SPOT peptide array binding signal intensity
B1	≤ 0

These binders were tested against ScSla1-D1-D2 in the same assay as above.
How it was run: as §1

Binder	SPOT peptide array binding signal intensity
B1	≤ 0

These binders were tested against ScSla1-D3 in the same assay as above.
How it was run: as §1

Binder	SPOT peptide array binding signal intensity
B1	≤ 0

Each binder was assayed against SpAbp1-D1 in the same assay as above.
How it was run: as §1

Binder	SPOT peptide array binding signal intensity
B1	≤ 0

What follows are binders tested against SpBbc1 in the same assay as above.
How it was run: as §1

Binder	SPOT peptide array binding signal intensity
B1	≤ 0

The binders below were run against SpBzz1-D1 in the same assay as above.
How it was run: as §1

Binder	SPOT peptide array binding signal intensity
B1	≤ 0

What follows are binders tested against SpBzz1-D2 in the same assay as above.
How it was run: as §1

Binder	SPOT peptide array binding signal intensity
B1	≤ 0

Each binder was assayed against SpCyk3 in the same assay as above.
How it was run: as §1

Binder	SPOT peptide array binding signal intensity
B1	≤ 0

These binders were tested against SpHof1 in the same assay as above.
How it was run: as §1

Binder	SPOT peptide array binding signal intensity
B1	≤ 0

These binders were tested against SpHof1-2 in the same assay as above.
How it was run: as §1

Binder	SPOT peptide array binding signal intensity
B1	≤ 0

The binders below were run against SpHof1-3 in the same assay as above.
How it was run: as §1

Binder	SPOT peptide array binding signal intensity
B1	7.75

These binders were tested against SpHse1 in the same assay as above.
How it was run: as §1

Binder	SPOT peptide array binding signal intensity
B1	≤ 0

Each binder was assayed against SpLsb1 in the same assay as above.
How it was run: as §1

Binder	SPOT peptide array binding signal intensity
B1	≤ 0

What follows are binders tested against SpLsb4 in the same assay as above.
How it was run: as §1

Binder	SPOT peptide array binding signal intensity
B1	≤ 0

Each binder was assayed against SpMyo1 in the same assay as above.
How it was run: as §1

Binder	SPOT peptide array binding signal intensity
B1	≤ 0

What follows are binders tested against SpNbp2 in the same assay as above.
How it was run: as §1

Binder	SPOT peptide array binding signal intensity
B1	≤ 0

Each binder was assayed against SpPex13 in the same assay as above.
How it was run: as §1

Binder	SPOT peptide array binding signal intensity
B1	≤ 0

Each binder was assayed against SpRvs167 in the same assay as above.
How it was run: as §1

Binder	SPOT peptide array binding signal intensity
B1	≤ 0

These binders were tested against SpSla1-D1-D2 in the same assay as above.
How it was run: as §1

Binder	SPOT peptide array binding signal intensity
B1	≤ 0

These binders were tested against SpSla1-D3 in the same assay as above.
How it was run: as §1

Binder	SPOT peptide array binding signal intensity
B1	≤ 0
